Results taken from PubChem BioAssay AID1159580 (chemical genetic matrix, 2015).
Out of some 5,500 compounds screened, about 2,000 (36%) were called active. About 18% were inconclusive and are not listed. No stated cut-off is given here; in the data, active means normalized growth mostly below about 0.91 (no sharp cut-off); inconclusive means no clear call, values can overlap the other calls; inactive means mostly above about 0.92. The list shows a part of the results.

Assay: chemical genetic growth profiling, strain panel (AID 1159580);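 further: tested at 20 µM; growth read once vehicle control cultures reached saturation at 30 °C; 1 = growth at the plate median or of vehicle wells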
Details: S. cerevisiae deletion strains, growth OD
[1] = locus YAL040C, strain CLN3, stronger effect = lower value
[2] = locus YDR363W, strain ESC2, stronger effect = lower value
[3] = locus YER002W, strain NOP16, stronger effect = lower value
[4] = locus YNL175C, strain NOP13, stronger effect = lower value
[5] = locus YNL197C, strain WHI3, stronger effect = lower value
[6] = locus YNL224C, strain SQS1, stronger effect = lower value
[7] = locus YOR083W, strain WHI5 (second series), stronger effect = lower value
[8] = locus YPL055C, strain LGE1, stronger effect = lower value

Measured: normalized growth

CN(C)CC[C@@H](c1ccc(Cl)cc1)c1ccccn1
inactive: [1] 1 | [2] 1 | [3] 0.998 | locus YGR078C, strain PAC10, stronger effect = lower value 1.01 | [4] 1.01 | [5] 1 | [6] 0.999 | [7] 1.01 | [8] 1.01

OC[C@H]1NC[C@@H](O)[C@@H]1O
inactive: [1] 0.993 | locus YCL061C, strain MRC1 (second series), stronger effect = lower value 1 | [2] 1.02 | [3] 0.998 | locus YGR229C, strain SMI1, stronger effect = lower value 1.02 | locus YNL153C, strain GIM3, stronger effect = lower value 0.999 | [4] 0.991 | [5] 1 | [6] 0.992 | [7] 1.01 | [8] 0.996 | locus YPL241C, strain CIN2, stronger effect = lower value 1.01
